Assay outcomes from PubChem.
LmPK inhibitor: blocks Leishmania mexicana pyruvate kinase activity; Potency, µM (top dose mostly 57.5 µM), most hits filed as inhibitors; purified LmPK, Kinase-Glo ATP luminescence, 1 h; actives 0.37% (n = 290,000)
Target sequence (Q27686 whole entry, looked up): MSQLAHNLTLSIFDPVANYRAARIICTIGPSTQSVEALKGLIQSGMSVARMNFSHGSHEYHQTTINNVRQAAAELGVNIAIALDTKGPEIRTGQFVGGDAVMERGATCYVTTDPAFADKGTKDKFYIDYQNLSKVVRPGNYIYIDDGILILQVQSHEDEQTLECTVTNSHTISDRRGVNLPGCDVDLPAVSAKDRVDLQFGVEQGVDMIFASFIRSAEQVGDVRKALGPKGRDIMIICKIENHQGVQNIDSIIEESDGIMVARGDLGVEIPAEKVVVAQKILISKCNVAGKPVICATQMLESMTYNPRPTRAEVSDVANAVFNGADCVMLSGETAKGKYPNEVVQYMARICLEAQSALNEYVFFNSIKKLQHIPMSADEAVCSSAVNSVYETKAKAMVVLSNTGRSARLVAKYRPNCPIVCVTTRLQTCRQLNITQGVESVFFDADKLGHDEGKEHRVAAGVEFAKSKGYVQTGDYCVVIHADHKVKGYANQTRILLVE
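qHTS format; LmPK 0.1 nM; substrates PEP 0.5 mM and ADP 0.1 mM. One-hour room-temperature incubation, then coupled luciferase luminescence; 0.5 nM enzyme wells mark activation.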
Pf growth 48h: P. falciparum growth inhibition at 48 hours (one generation). P. falciparum luciferase growth in erythrocytes, 48 h. Potency, µM (doses to about 28.7 µM), most hits filed as inhibitors. actives 5.9% (n = 310,000). AID 504832
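Compounds are pin-transferred into medium, infected erythrocytes (2% hematocrit, 0.1% parasitemia final) are added, and plates sit one parasite generation at 37 C in 5% CO2. Detection reagent is then added and luminescence measured.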
CHX counter: affects cycloheximide protein synthesis inhibition readout, counter-screen; cell reporter, cycloheximide protein synthesis inhibition counterscreen; max response, %; actives 12% (n = 300,000); in the data active = max response mostly above about 13%, no sharp cut-off; inactive = mostly below about 14%; note: read at 38.3 µM for the half of the compounds with a filed dose
Shiga inhibitor: Shiga toxin inhibition. actives 9.2% (n = 290,000). Vero cells, Shiga toxin protein synthesis inhibition reporter. inhibition, % at 38.7 µM; in the data active = inhibition mostly above about 28%, no sharp cut-off; inactive = mostly below about 43%
Pf growth 96h: P. falciparum growth inhibition at 96 hour, primary screen for plastid delayed-death inhibitors. P. falciparum luciferase reporter growth, 96 h. Potency, µM (top dose mostly 28.7 µM), most hits filed as inhibitors. actives 6.9% (n = 320,000)
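Luminescence readout: decreased luciferase signal marks inhibited growth of reporter-expressing P. falciparum in infected red cells (2% hematocrit, 0.05% parasitemia final), exposed to compound two generations (96 h, 37 C, 5% CO2).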
Numbers stand for hits; i = inactive; ? = inconclusive; nt = no result given. Compounds with a hit are over-represented: about 22% of the library has one in this group of screens. Unless noted, calls come from the whole dose curve; as a rule, active = well fitted inhibition curve with a large enough effect; inconclusive = small, poorly fitted or top-dose-only effect, or another doubt; inactive = no such curve, though single readings can be large or run the other way.

SMILES	LmPK inhibitor	Pf growth 48h	CHX counter	Shiga inhibitor	Pf growth 96h
O=C1N[C@@H](Cc2ccccc2)C(=O)N2[C@H]1C[C@]1([C@]34C[C@H]5C(=O)N[C@@H](Cc6ccccc6)C(=O)N5[C@H]3N(S(=O)(=O)c3ccccc3)c3ccccc34)c3ccccc3N(S(=O)(=O)c3ccccc3)[C@H]21	nt	1.47µM	nt	nt	0.738µM
CC(C)CCc1noc(CN2CCN(c3ccc(Cl)cn3)CC2)n1	i	i	i	i	?
COc1ccccc1N1CCN(/N=C/C=C/c2ccccc2[N+](=O)[O-])CC1	i	i	i	67	i
CCC[C@@H]1CCCO[C@@](C(=O)NCc2cc(C)n(C)n2)(C(F)(F)F)C1	nt	nt	i	i	nt
O=C(COC(=O)c1ccccc1F)Nc1ccc2c(c1)OCCO2	nt	i	nt	nt	i
O=C(c1ccc(CS(=O)Cc2ccccc2Cl)o1)N1CCN(c2ccccn2)CC1 (stereo not given)	i	i	i	i	i
CCCn1c(C)nc2c(c1=O)c1nc3ccccc3nc1n2CCC1=CCCCC1	i	?	i	i	?
CO[C@]1(C)C[C@H]2O[C@]1(C)n1c3ccccc3c3c4c(c5c6ccccc6n2c5c31)C(=O)N(C)C4	nt	nt	i	i	nt
NS(=O)(=O)c1cccc(NC(=O)Cn2cc(C(F)(F)F)cc(Cl)c2=O)c1	i	i	i	i	i
CCOC(=O)/C(C#N)=C\c1c(OCC)n(CC)c2ccccc12	i	?	i	i	12µM
O=C1C(C2=C(O)c3ccccc3C2=O)=Nc2ccccc21	18µM	i	25	65	i
CC(C)CCn1c(N2CCc3ccccc3C2)nc2c1c(=O)[nH]c(=O)n2C	i	?	i	i	?
O=C1c2ccccc2C(=O)N1CCCCSc1nc2ccccc2c(=O)n1CCCN1CCOCC1	i	?	i	i	?
O=C(O)CSc1ccc(NC(=O)Nc2ccccc2F)cc1	15.8µM	i	i	i	i
Nc1nonc1C(=O)NCCNCc1cc(Br)ccc1OCc1ccccc1F	i	3.3µM	i	i	?
CCC1CCCCN1CCCNC(=O)CCC(=O)N1CC(C)Oc2ccccc21 (stereo not given)	i	i	i	i	?
COc1ccc(-n2c(-c3ccccc3)c[n+]3c2CCC3)cc1	i	?	i	i	?
CC(Cc1cccs1)NC(=O)Nc1ccc(Cl)c(Cl)c1 (stereo not given)	i	nt	45	59	?
C1=C(c2ccccc2)Nc2ccccc2N=C1c1ccccc1	i	i	i	36	i
Cn1c(=O)c2c(nc(N3CCN(c4ccccn4)CC3)n2Cc2ccccc2Cl)n(C)c1=O	i	9.3µM	i	i	13µM
CCCCOc1ccc(NC(=O)CN2CCN(CC)CC2)cc1	i	i	i	i	i
CCOC(=O)c1nnn(-c2nonc2N)c1CN1CCc2ccccc2C1	i	i	i	i	nt
COc1ccc(-n2nc(C(=O)NCC(=O)NCc3ccc(F)cc3)c3ccccc3c2=O)cc1	i	?	i	i	6.6µM
CC1=NN(C(C#N)c2cccc([N+](=O)[O-])c2)C(C)(C)C1 (stereo not given)	i	i	i	i	i
CC(=O)Nc1ccc(/C(C)=N/Nc2nc(Nc3cccc4ccccc34)nc(N3CCOCC3)n2)cc1	i	13µM	i	i	?
SMILES	LmPK inhibitor	Pf growth 48h	CHX counter	Shiga inhibitor	Pf growth 96h
CC(C)Cn1c(N)c(C(=O)CSc2ccccc2)c(=O)n(C)c1=O	i	i	i	i	i
Cc1cccc(NC(=O)C2(c3cccs3)CCOCC2)n1	i	i	i	i	i
COc1ccc(C(=O)Nc2cccc(OC(=O)c3ccco3)c2)cc1	i	i	20	i	i
CCN(CC)C(=S)NC(=O)c1ccc(OC)c(Br)c1	i	?	i	i	i
CC(CCc1ccccc1)NC(=O)c1ccccc1Cl (stereo not given)	i	?	i	nt	9.28µM
Cc1ccc(CNC(=O)CCCn2nc(C)c3c(C)n(-c4ccccc4)nc3c2=O)cc1	i	i	i	i	i
S=C(c1ccc(-c2cccc(Cl)c2)o1)N1CCCCC1	i	i	49	55	i
CCOC(=O)N1CCC(=NNc2nc(C)cc(=O)[nH]2)CC1	i	i	i	42	?
CCOc1cc(CNC2CCCC2)cc(Cl)c1OCc1ccccc1	i	13µM	i	i	?
CCOC(=O)N1CCC(N2Cc3cccc(C(=O)Nc4cc(F)ccc4F)c3C2=O)CC1	i	nt	i	i	i
CC(=O)c1ccc(OCCCC(=O)Nc2ccc3c(c2)OCCO3)cc1	nt	i	nt	nt	?
COc1cccc(CN2CCNC(=O)C2CC(=O)N(C)Cc2cnccn2)c1OC (stereo not given)	i	i	i	i	i
COc1ccc(C(=O)NCc2ccc3c(c2)cc(C)n3C)cc1	i	i	i	i	i
CC(C)CC(C(=O)O)N1C(=O)C2C3C=CC(C2C1=O)C1C(=O)N(C(CC(C)C)C(=O)O)C(=O)C31 (stereo not given)	i	i	i	i	i
CSc1cccc(NC(=O)N2CCc3ccc(NC(=O)c4ccccn4)cc3C2)c1	i	i	18.4	77.4	?
O=C(CSc1nc2ncccc2[nH]1)c1ccc(F)cc1	i	i	43	i	i
Cc1ccc(CNC(=O)CCSCc2ccccc2C)cc1	i	?	i	i	i
O=C(CNC(=S)NC(=O)c1cccs1)c1ccccc1	i	i	66	90	i
Cc1ccc(NCCC(=O)c2ccccc2)cc1Cl	i	i	15	43	i
O=C(CCSCc1ccccc1Cl)NC1CCCCC1	i	i	37.3	95.1	i
COCCNC(=O)C1CCC(CNS(=O)(=O)c2ccc3c(c2)CC(C)N3C(=O)C2CC2)CC1 (stereo not given)	i	i	i	i	12µM
Cc1onc(C(=O)N2CCC(Cc3ccccc3)CC2)c1[N+](=O)[O-]	i	?	i	i	?
CCNc1nc(NC(C)(C)C)nc(N(CC)n2cnnc2)n1	i	i	i	i	nt
O=C(Nc1cccc(Cl)c1)c1nc[nH]c1C(=O)N1CCc2ccccc2C1	nt	i	nt	nt	?
O=C(CSc1nc2cc(Cl)ccc2o1)Nc1ccc(N2CCOCC2)cc1	i	i	30.8	71.7	?
O=c1[nH]c(/C=C\c2cccc(F)c2)nc(O)c1[N+](=O)[O-]	i	?	i	nt	?
CC(C)(C)c1ccc(NC(=O)COC(=O)C2(C)CC2(Cl)Cl)cc1 (stereo not given)	i	i	49	77	i
O=C(COc1ccc(Br)cc1CO)Nc1ccc(S(=O)(=O)N2CCCCC2)cc1	nt	9.28µM	nt	nt	6.57µM
COc1ccc(-n2c(SCC(=O)Nc3nccs3)nc3sc4c(c3c2=O)CCN(C)C4)cc1	i	?	i	i	?
CNC(=O)c1ccc(-c2ccc(Cl)c(Cl)c2)s1	i	?	42	66	?
